Bioassay records (PubChem)
This is a sample that favours compounds with a hit; in the whole collection about 22% have one here.
CYP2C9 inh = human CYP2C9 inhibition; CYP2C9 Supersomes, luciferin-H conversion, luminescence; inhibition, % at 5 µM; 20% of 96,000 active;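 active means blocking of liver enzyme CYP2C9 beyond about 50% at 5 µM, limit read from the data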
Target sequence (P11712 whole entry, looked up): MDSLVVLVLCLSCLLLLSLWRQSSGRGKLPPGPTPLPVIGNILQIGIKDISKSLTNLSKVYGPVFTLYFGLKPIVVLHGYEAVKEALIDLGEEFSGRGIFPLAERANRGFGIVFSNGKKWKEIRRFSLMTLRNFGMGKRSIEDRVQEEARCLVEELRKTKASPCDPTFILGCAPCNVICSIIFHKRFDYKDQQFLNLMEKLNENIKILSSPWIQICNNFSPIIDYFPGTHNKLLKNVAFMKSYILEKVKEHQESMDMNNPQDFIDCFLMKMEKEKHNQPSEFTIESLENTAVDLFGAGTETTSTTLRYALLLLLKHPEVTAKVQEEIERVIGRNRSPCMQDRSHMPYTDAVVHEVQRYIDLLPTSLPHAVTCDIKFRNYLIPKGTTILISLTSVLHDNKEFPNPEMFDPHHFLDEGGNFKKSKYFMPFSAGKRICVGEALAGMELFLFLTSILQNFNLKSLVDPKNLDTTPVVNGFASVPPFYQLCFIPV
CYP2C19 inh = human CYP2C19 inhibition | P33261 | CYP2C19 Supersomes, luciferin-H EGE luminescence, 30 min | inhibition, % at 5 µM | 21% of 96,000 active | AID 778;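 active means CYP2C19 inhibition above a set limit at 5 µM in the primary screen, cut at about 50% in these data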;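 further: plate controls were negative control wells for no effect and 2.5 mM tranylcypromine positive control for full effect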
E-sel TNF inh = blocks E-selectin expression induced by TNF alpha; HUVEC TNFa-induced E-selectin immunofluorescence, high content; inhibition, % at 2 µM; 0.71% of 120,000 active;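 active means inhibition above the batch mean plus 3 SD, and confirmed as a hit on visual image review, cut at about 43% in these data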;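 further: 0% = TNF-stimulated DMSO wells and 100% = unstimulated control wells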
CYP2C19 act = cytochrome P450 2C19 (human) activation; recombinant CYP2C19, luciferin-H EGE luminescence; active compounds read high; 0 = fully inhibited enzyme, 1 = untreated enzyme; activation factor at 5 µM; 96,000 tested, under 10 active;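 active means activation factor of at least 2 at 5 µM in the primary screen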;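 further: 0 = wells with 2.5 mM tranylcypromine and 1 = vehicle-only wells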
F-actin modifier = alters cytoskeleton assembly in HUVEC cells | inhibition, % at 2 µM | HUVEC TNFa F-actin phalloidin imaging, high content | 0.18% of 91,000 active | AID 836;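 active means inhibition above the batch mean plus 3 SD and confirmed as a hit by visual image inspection, cut at about 30% in these data, passing the limit was not always enough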
CYP2C9 act = CYP2C9 (human) activation; P11712; recombinant CYP2C9, luciferin-H conversion, luminescence; active compounds read high; factor 1 = untreated enzyme, 0 = blocked; activation factor at 5 µM; 1.4% of 96,000 active; AID 1024;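 active means activation factor of 2 or more for CYP2C9 at a 5 µM dose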;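 further: 0 = sulfaphenazole-blocked wells and 1 = vehicle-only wells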
The depositor's hits bear a star; . = not tested or not shown.

SMILES | CYP2C9 inh | CYP2C19 inh | E-sel TNF inh | CYP2C19 act | F-actin modifier | CYP2C9 act
COc1ccc(Cn2c(=O)oc3ccc(C)cc32)cc1OC | 79* | 98* | -4 | 0 | 12 | 0.2
CCc1c(C)nc2ncnn2c1N1CCCC(C(=O)Nc2ccc(NC(C)=O)cc2)C1 (stereo not drawn) | -4 | -14 | -7 | 1.1 | 6 | 1
C/C(=N\N=C(/N)SC1CC(=O)N(c2ccccc2)C1=O)c1cccs1 (stereo not drawn) | 56* | 29 | -16 | 0.7 | -14 | 0.4
COc1ccc2c(=O)c3c(=O)n(Cc4ccco4)c(-c4ccccc4)nc3oc2c1 | 73* | 73* | -20 | 0.3 | -10 | 0.3
CC1C/C=C/C=C/C=C/C=C/C(O[C@@H]2O[C@H](C)[C@@H](O)[C@H](N)[C@@H]2O)CC2OC(O)(CC(O)CC3OC3/C=C/C(=O)O1)CC(O)C2C(=O)O (stereo partly drawn) | . | . | -23 | . | . | .
Cn1c(Oc2ccc(Cl)c3cccnc23)nc2c1c(=O)n(Cc1ccccc1Cl)c(=O)n2C | 12 | 9 | 4 | 0.9 | 9 | 0.9
Cc1ccc(-c2nc(NC(=O)CSc3nnc(C)s3)ns2)cc1 | 44 | 65* | 18 | 0.3 | 8 | 0.6
Cc1ccc(S(=O)(=O)N(CC(=O)N2CCC(C)CC2)Cc2ccccc2F)cc1 | 79* | 84* | -10 | 0.2 | -6 | 0.2
CCCC(=O)c1ccc(N2CCC(C)CC2)c(F)c1 | . | . | 2 | . | . | .
CC1CN(S(=O)(=O)Cc2ccccc2)CC(C)O1 (stereo not drawn) | -22 | 66* | -13 | 0.3 | . | 1.2
CC(=O)Cc1nsc(NC(=O)c2ccc(-c3ccccc3Cl)o2)n1 | 29 | 24 | -22 | 0.8 | 1 | 0.7
O=C(Cn1cnc2ccccc2c1=O)c1c[nH]c2ccccc12 | 31 | 53* | 7 | 0.5 | -32 | 0.7
O=C(O)C1Cc2ccccc2CN1S(=O)(=O)/C=C/c1ccccc1 (stereo not drawn) | . | . | -9 | . | . | .
CNc1nc(-c2ccccc2)cc(C(F)(F)F)c1C#N | 17 | 21 | 10 | 0.8 | -41 | 0.8
Clc1ccccc1CSc1nnc(-c2cccnc2)n1Cc1ccco1 | 39 | 71* | . | 0.3 | 12 | 0.6
CCn1ncc(C(=O)Nc2cccc(Cl)c2)c1C | . | . | -1 | . | . | .
CCCNC1=C(C)C(=O)CC1 | -11 | 6 | -2 | 0.9 | -18 | 1.1
CCCCCCCC1CC(CSc2ncn[nH]2)OC1=O (stereo not drawn) | . | . | 5 | . | 8 | .
COc1ccc(Cn2c(CCC(=O)Nc3ccccc3)nc3cccnc32)cc1 | -3 | 21 | 5 | 0.8 | -7 | 1
O=C(Cn1cc2c(n1)CCCC2)Nc1ccccc1Cl | 19 | 12 | 3 | 0.9 | . | 0.8
CCOCCn1c(SCc2ccc(C)cc2)nc2c1c(=O)[nH]c(=O)n2C | 34 | 70* | . | 0.3 | 16 | 0.7
Cc1cc(NS(=O)(=O)c2ccc(NC(=O)C(c3ccccc3)c3ccccc3)cc2)no1 | 64* | 12 | 14 | 0.9 | 4 | 0.4
O=C(NCCSc1ccc(Cl)cc1)c1ccc(CN2CCOCC2)cc1 | . | . | -6 | . | . | .
COc1ccc2[nH]c(=O)c(CN(CCO)S(=O)(=O)c3ccc4c(c3)OCCO4)cc2c1 | 48 | 75* | -12 | 0.2 | . | 0.5
CC1(C)C(=O)Nc2ccccc2N1C(=O)CSc1nc(-c2ccccc2)cs1 | . | . | -2 | . | . | .
SMILES | CYP2C9 inh | CYP2C19 inh | E-sel TNF inh | CYP2C19 act | F-actin modifier | CYP2C9 act
Cc1cccc(C)c1NC(=S)NN(Cc1ccccc1)c1ccccc1 | 10 | 45 | . | 0.6 | -17 | 0.9
Cc1cc(C(F)(F)F)c2c(C)nn(CCc3nn[nH]n3)c2n1 | 0 | 15 | -17 | 0.9 | 25 | 1
CCCCN(CCCC)c1nc2ccccc2nc1C(C#N)C(=O)NCCCOC (stereo not drawn) | 28 | 20 | . | 0.8 | -14 | 0.7
NC(N)=N/N=C/c1ccc(OCc2ccccc2Cl)cc1 | -10 | -2 | -16 | 1 | -24 | 1.1
CCOc1ccccc1NC=C1C(=O)OC2(CCCCC2)OC1=O | -163 | 13 | -15 | 0.9 | . | 2.6*
Cc1ccccc1NC(=O)CSc1nnc(-c2ccoc2C)n1CCc1ccccc1 | 26 | 40 | 5 | 0.6 | 5 | 0.7
COc1ccc(S(=O)(=O)N2CCCC(C(=O)N3CCCCCC3)C2)cc1 (stereo not drawn) | -32 | 80* | -5 | 0.2 | -29 | 1.3
CCSc1nnc(NC(=O)CSc2nc3c(c(=O)n2C)SC(C)C3)s1 (stereo not drawn) | 62* | 34 | 13 | 0.7 | 1 | 0.4
COc1ccc(C(C(=O)NC2CCCC2)N(Cc2ccccc2)C(=O)c2nsc(Cl)c2Cl)cc1 (stereo not drawn) | 64* | 61* | . | 0.4 | . | 0.4
COc1ccc(OC)c(S(=O)(=O)n2ccnc2C)c1 | -50 | 93* | -77 | 0.1 | 5 | 1.5
COc1ccc(N(Cc2ccco2)C(=O)c2ccccc2F)cc1OC | 80* | 71* | 15 | 0.3 | 5 | 0.2
COc1ccccc1C(=O)Nc1ccc(-c2nnc(SCC(=O)O)n2C)cc1 | -16 | 7 | -18 | 0.9 | -2 | 1.2
CN(C)/C=C(\C#N)S(=O)(=O)C(C)(C)C | . | . | -25 | . | . | .
O=S(=O)(c1ccc2nc(Cc3ccccc3)[nH]c2c1)N1CCOCC1 | 47 | 36 | 43 | 0.6 | 30 | 0.5
CCN1C=C(Cc2ccc(F)cc2)C2=C(C1)C(c1ccc(F)cc1)C(C#N)=C(N)O2 (stereo not drawn) | 12 | 46 | -9 | 0.5 | 0 | 0.9
O=C(Nc1ccc(-c2noc(CCc3ccccc3)n2)cc1)c1cccnc1 | 55* | 27 | -20 | 0.7 | . | 0.5
CCOC(=O)N1CCC(NC(=O)CCc2c(C)nc3c(c(C)nn3C(C)(C)C)c2C)CC1 | 82* | 64* | 11 | 0.4 | . | 0.2
O=S(=O)(Nc1nnc(-c2ccccc2)s1)c1ccc(Cl)cc1 | 99* | 83* | 27 | 0.2 | -23 | 0
Cc1cc(C)n2nc(SCc3nnc(-c4cccs4)o3)nc2n1 | . | . | -37 | . | . | .
O=C(N/N=C/c1ccc(Br)cc1)c1ccccc1-n1cccc1 | 54* | 85* | 0 | 0.1 | -31 | 0.5
COc1cccc(/C=N/n2c(C)nc3ccccc32)c1OC | 68* | 39 | 12 | 0.6 | 4 | 0.3
O=C(O)CCCNS(=O)(=O)c1ccc(F)cc1 | -6 | -13 | . | 1.1 | 4 | 1.1
CCC(CC)C(=O)Nc1ccccc1NC(C)=O | 10 | 2 | -7 | 1 | 16 | 0.9
COc1ccc(NC(=O)c2ccccc2NC(=O)C2CCCO2)cc1 (stereo not drawn) | 80* | 50* | 8 | 0.5 | 6 | 0.2
CCCCn1cnc2sc3c(c2c1=N)CCCC3 | -1 | 60* | . | 0.4 | . | 1
Cn1c(NCc2ccccc2)nc2c1c(=O)n(Cc1ccccc1)c(=O)n2C | 33 | 41 | -12 | 0.6 | -17 | 0.7
